# Test results: the supplement of paper PMC3545927
# The other results are listed elsewhere or left out. No count for the full screen is at hand.
# Biological target: furin, P09958
# Experiment: furin cleavage Z-score vs untreated control; higher = more cleavage, active = 3.5 or more, inactive = 1 or less, 8 variable residues between constant flanks
# Procedure, shortened: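 Purified furin cleaved 8-mer peptides that were fused to a cDNA oligonucleotide and held on magnetic beads by their N-terminus. Each 0.01 ml reaction used a 1:10 enzyme:substrate ratio in 50 mM HEPES pH 7.5 with CaCl2 and NaCl and ran 7.5, 15 or 30 min. Released DNA was adapter-tagged by PCR and sequenced, and read counts gave abundance. The cleavage Z-score came from log counts against furin-free reactions, lowess-adjusted and scaled by median absolute deviation.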
# Chain of furin, P09958 (P09958 whole entry): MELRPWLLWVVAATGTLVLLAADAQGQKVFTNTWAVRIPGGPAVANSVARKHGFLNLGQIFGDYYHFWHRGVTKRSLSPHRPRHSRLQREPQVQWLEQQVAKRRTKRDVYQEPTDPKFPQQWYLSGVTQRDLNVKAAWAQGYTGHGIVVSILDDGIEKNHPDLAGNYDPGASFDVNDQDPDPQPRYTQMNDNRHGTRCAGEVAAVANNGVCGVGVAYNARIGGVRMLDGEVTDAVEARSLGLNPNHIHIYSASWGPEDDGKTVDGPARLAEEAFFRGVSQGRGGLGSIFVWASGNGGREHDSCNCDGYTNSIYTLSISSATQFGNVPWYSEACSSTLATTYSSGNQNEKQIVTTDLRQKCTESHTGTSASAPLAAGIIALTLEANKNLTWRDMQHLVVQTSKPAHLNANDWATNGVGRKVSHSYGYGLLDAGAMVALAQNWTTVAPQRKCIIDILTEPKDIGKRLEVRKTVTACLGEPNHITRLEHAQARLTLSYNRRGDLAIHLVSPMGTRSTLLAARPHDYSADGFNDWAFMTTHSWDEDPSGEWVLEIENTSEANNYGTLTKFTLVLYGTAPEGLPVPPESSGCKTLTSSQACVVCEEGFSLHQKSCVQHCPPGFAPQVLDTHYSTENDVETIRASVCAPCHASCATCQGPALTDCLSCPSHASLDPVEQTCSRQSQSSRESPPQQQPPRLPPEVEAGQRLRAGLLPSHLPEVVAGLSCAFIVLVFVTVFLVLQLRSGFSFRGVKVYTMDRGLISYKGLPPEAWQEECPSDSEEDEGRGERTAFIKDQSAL
Sequence,furin cleavage Z-score (7.5 min),furin cleavage Z-score (15 min),furin cleavage Z-score (30 min)
CALEQALDCEAGNASASA [HC1590],-1.94 (inactive),0.416 (inactive),-0.45 (inactive)
CAGLVPRGSAAGNASASA [TR1],0.366 (inactive),-0.466 (inactive),-0.254 (inactive)
CAMEEQSQHLAGNASASA [HC19],0.113 (inactive),0.699 (inactive),0.674 (inactive)
CAAIPLEVIKAGNASASA [HC850],-0.209 (inactive),0.792 (inactive),-0.386 (inactive)
CAPTHYVPESAGNASASA [HC1126],1.82,-1.79 (inactive),0.876 (inactive)
CALQRRVKRSAGNASASA [FS-1463],3.17,3.78 (active),1.92
CALQRRKKKGAGNASASA [FS-1643],-0.863 (inactive),-0.718 (inactive),0.433 (inactive)
CAGFRRFKRSAGNASASA [FS-240],8.1 (active),5.19 (active),7.05 (active)
CANQLRVKRSAGNASASA [FS-554],5.48 (active),5 (active),3.97 (active)
CAPSRRVKRSAGNASASA [FS-1149],8.11 (active),7.59 (active),5 (active)
CAGFRRSMDQAGNASASA [FS-2860],-0.496 (inactive),-0.187 (inactive),0.074 (inactive)
CAEVVTSAWVAGNASASA [HC2203],-1.33 (inactive),-0.0621 (inactive),-0.753 (inactive)
CASTTSRSACAGNASASA [HC1390],0.133 (inactive),-0.0614 (inactive),-0.754 (inactive)
CALAGLSTLPAGNASASA [HC1048],0.519 (inactive),1.63,0.445 (inactive)
CALKATCTANAGNASASA [HC1266],0.615 (inactive),2.96,1.42
CAKLFRVKRSAGNASASA [FS-1220],11.7 (active),10.7 (active),8.14 (active)
CACWRRMKRSAGNASASA [FS-1113],9.77 (active),10.5 (active),7.93 (active)

Sequence,furin cleavage Z-score (7.5 min),furin cleavage Z-score (15 min),furin cleavage Z-score (30 min)
CARTGKVKRSAGNASASA [FS-497],10.7 (active),9.35 (active),8.07 (active)
CAECYDAGCAAGNASASA [HC920],-0.745 (inactive),0.00773 (inactive),-0.466 (inactive)
CAGCPLPPPKAGNASASA [HC1317],0.693 (inactive),-0.374 (inactive),-0.0504 (inactive)
CAVVPRGVNLAGNASASA [TR7],1.05,-0.803 (inactive),1.14
CAMEERSQHLAGNASASA [HC10],-0.0717 (inactive),-0.428 (inactive),1.49
CALYREFDEMAGNASASA [HC1011],0.989 (inactive),0.494 (inactive),-1.47 (inactive)
CAGDKRVKRRAGNASASA [FS-159],8.54 (active),8.95 (active),8.22 (active)
CALSPRVKRIAGNASASA [FS-687],8.46 (active),10.4 (active),8.69 (active)
CALSPRTFHPAGNASASA [TR5],-0.266 (inactive),0.174 (inactive),-0.959 (inactive)
CAVSPRVKRPAGNASASA [FS-1104],-1.44 (inactive),-0.535 (inactive),-0.559 (inactive)
CALSPRPISYAGNASASA [HC737],0.872 (inactive),0.348 (inactive),0.915 (inactive)
CAGDSRVMRWAGNASASA [FS-591],0.599 (inactive),-0.204 (inactive),0.578 (inactive)
CALVHRVKRRAGNASASA [FS-274],13 (active),14.7 (active),10.7 (active)
CAVSPTHYVPAGNASASA [HC1125],0.189 (inactive),0.58 (inactive),-0.874 (inactive)
CAVSPRVKRRAGNASASA [FS-1105],6.42 (active),5.9 (active),5.56 (active)
CAGDKELRTGAGNASASA [EK10],-0.528 (inactive),-3.59 (inactive),-0.0871 (inactive)
